Screens: PubChem, several laboratories
Sampled rows, rich in hits. Any-hit rate of the full collection: about 4.5%.
GDH-TPI inh – GDH-TPI coupling enzyme inhibitors, primary screen, artefact control for M. tuberculosis FBA inhibitor project, biochemical, absorbance, full deck. AID 588335, 2011. 1.2% of 360,000 active. GDH-TPI coupled enzyme counterscreen, NADH absorbance. inhibition, % at 4.8 µM; in the data active = inhibition above about 30%;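 also: 0% = DMSO wells and 100% = wells lacking the enzyme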
PfHsp40 yeast – rescue of yeast from PfHsp40 toxicity, primary screen, S. cerevisiae, ATP luminescence; S. cerevisiae expressing PfHsp40, growth rescue; growth rescue, % at 12.5 µM; 0.68% of 340,000 active; in the data active = growth rescue above about 28%, passing the limit was not always enough; inconclusive = no clear call, values can overlap the other calls;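 also: yeast W303a lacking pdr1 and pdr3 grown in galactose medium; growth measured after three days at 30 °C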
PrPC surface inh – inhibitors of human cell surface prion protein PrPC, primary screen, cell-based, TR-FRET. 0.43% of 370,000 active. TR-FRET read-out. AID 720596, 2013. Major prion protein (Homo sapiens), P04156. inhibition, % at 13.8 µM; in the data active = inhibition above about 24%; also: 0% = median of the test wells and 100% = reference compound wells
PrP UTR inh – inhibition of PrP 5' UTR reporter expression. cell-based PrP 5' UTR mRNA reporter, plate reader. inhibition, % (no concentration beside the values). 0.35% of 340,000 active; in the data active = inhibition above about 52%; also: 0 = median of the neutral control wells
BJeLR lethal – MLPCN primary cell-based screen for lethality selective to Ras in HRASV12 cells. inhibition, % (no concentration beside the values). AID 1554, 2009. 0.17% of 300,000 active. BJeLR (HRASV12) viability, CellTiter-Glo ATP luminescence, 48 h; in the data active = inhibition above about 50%; inconclusive = no clear call, values can overlap the other calls
Mtb FBA inh – Mtb FBA enzyme inhibitors, primary screen, biochemical, fluorescence, strain H37Rv. Fructose-bisphosphate aldolase (Mycobacterium tuberculosis (strain ATCC 25618 / H37Rv)), …. purified M. tuberculosis FBA, fluorescence read-out. inhibition, % at 1 µM. 2.3% of 360,000 active; in the data active = inhibition above about 27%;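 also: 0% = vehicle and 100% = reference inhibitor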
Target sequence (P9WQA3 whole entry, looked up): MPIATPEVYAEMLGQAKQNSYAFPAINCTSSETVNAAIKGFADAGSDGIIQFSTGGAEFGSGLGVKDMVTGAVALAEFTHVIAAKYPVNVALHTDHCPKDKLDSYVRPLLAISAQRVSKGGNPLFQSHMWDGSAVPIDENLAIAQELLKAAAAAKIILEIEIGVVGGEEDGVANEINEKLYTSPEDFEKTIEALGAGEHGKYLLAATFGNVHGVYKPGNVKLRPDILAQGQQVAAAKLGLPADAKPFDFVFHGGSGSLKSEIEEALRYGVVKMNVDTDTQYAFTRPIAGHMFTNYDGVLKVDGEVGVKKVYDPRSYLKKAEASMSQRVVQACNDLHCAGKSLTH
PrP UTR cherry – prion 5' UTR mRNA inhibition, cherry-pick retest. shares compounds with PrP UTR inh. cell-based prion protein 5' UTR reporter, plate reader. inhibition, % at 2.5 µM. 48% of 1,100 active. AID 504592, 2011; in the data active = inhibition above about 54%; inconclusive = no clear call, values can overlap the other calls
* = called active by the depositor; ? = inconclusive; · = no result given.

SMILES | GDH-TPI inh | PfHsp40 yeast | PrPC surface inh | PrP UTR inh | BJeLR lethal | Mtb FBA inh | PrP UTR cherry
Cc1ccc(C)c(NS(=O)(=O)c2ccc(NC(=O)CSc3ccc(Cl)cc3)cc2)c1 | -8 | -2 | -1 | -75 | -6 | -3 | ·
CCN(CC)c1nc(Oc2ccc(C(=O)OC)cc2)nc(N2CCOCC2)n1 | 11 | 2 | -1 | 82* | 0 | 1 | -26
Cc1ccc(-c2cc(C(=O)NN=Cc3ccc(F)cc3)[nH]n2)cc1C | · | · | -9 | · | · | · | ·
COc1ccccc1C(=O)Nc1ccc2c(c1)nc1n2CCN(Cc2ccccc2)C1 | -2 | 0 | -2 | 56* | -2 | 10 | -4
Brc1ccc(C2Nc3cccc4cccc(c34)N2)cc1 | 5 | 3 | -2 | -24 | · | -1 | ·
Nc1ccc2oc(-c3cccc4ccccc34)nc2c1 | 13 | 0 | 3 | 51* | 3 | 6 | 65*
CC1=C(C#N)C(c2cccnc2)C2=C(N1)c1ccccc1C2=O (stereo not given) | -1 | -1 | -45 | -17 | -4 | 2 | ·
Cc1c[nH]c2cccc(-c3ccc(OCc4ccccc4)cc3)c12 | · | · | 4 | · | · | · | ·
COC(=O)CCn1nnc(-c2ccc(C(C)C)cc2)n1 | -8 | 1 | -11 | 73* | 2 | 5 | 70*
CCOc1ccc(NC(=O)CN(C)C(=O)C2CCCC2)cc1OCC | -6 | 1 | 7 | 83* | 6 | -3 | -13
COc1ccc(CNC(=S)NCc2ccc(Cl)cc2)cc1OC | 2 | -1 | 9 | -10 | 3 | 0 | ·
CCOC(=O)CC[C@@]1(C(=O)OCC)C[C@@H](CC(=O)NCc2cccs2)C(=O)N2CCCC=C21 | · | · | -9 | · | · | · | ·
CCCCN=C[C@]12CCC(O)CC1(O)CCC1[C@@H]2CC[C@]2(C)[C@H](C3C=CC(=O)O3)CCC12O (stereo not given in full) | -3 | 1 | 5 | 83* | 68* | -2 | 78*
COc1ccc(N=CC2=C(O)c3ccccc3C2=O)c(OC)c1 | 7 | 0 | -5 | 69* | 4 | 19 | 64*
O=C(/C=C/c1ccccc1[N+](=O)[O-])NCc1ccncc1 | 2 | 0 | -33 | -5 | -2 | -2 | ·
CCCCOCC(O)CCc1n[nH]c(=S)n1-c1ccccc1 (stereo not given) | -4 | 0 | 0 | 80* | -4 | 0 | 5
Cn1c(=O)c2[nH]c(N=Nc3ccc(N)cc3N)nc2n(C)c1=O | -1 | 1 | -3 | 71* | 0 | -1 | -5
COC(=O)Cc1ccc(NC(=O)c2ccc(C(C)(C)C)cc2)cc1 | -1 | 12 | 8 | 79* | 13 | 13 | 65*
Cc1cc(NC(=O)c2ccc(Br)c([N+](=O)[O-])c2)no1 | -3 | 1 | -27 | 83* | 8 | -1 | -7
Cc1ccc(S(=O)(=O)CC(CN2CCOCC2)N2CCOCC2)cc1 (stereo not given) | 7 | 0 | 4 | -7 | -10 | -3 | ·
Cc1c(Cc2ccccc2)sc(/N=C/c2ccc3ccccc3c2)c1C(N)=O | 4 | 2 | · | 60* | · | 4 | 95*
COc1ccc(OC)c(-c2nc(C(=O)NCCCN3CCOCC3)cc3c2[nH]c2ccccc23)c1 | 15 | 0 | -5 | 54* | 5 | 6 | 1
COC(=O)[C@H]1C[C@@]2(n3ccc4ccccc43)c3ccccc3N[C@H]2N1 | · | · | 2 | · | · | · | ·
Cc1c(/C=N\NC(=O)C2COc3ccccc3O2)c2ccccc2n1C (stereo not given) | 26 | 4 | 4 | 67* | 22 | -1 | 83*
CCC[C@H]1[C@@H](OC(=O)NCc2ccccc2Cl)CC[C@@]23CCCN2C(=O)CCC[C@@H]13 | · | · | 4 | · | · | · | ·
SMILES | GDH-TPI inh | PfHsp40 yeast | PrPC surface inh | PrP UTR inh | BJeLR lethal | Mtb FBA inh | PrP UTR cherry
C/C(=N\NC(=O)c1ccccc1NC(=O)c1ccc(Cl)cc1)c1ccncc1 | 9 | 0 | 9 | 76* | 132* | 2 | 70*
COc1ccc(NC(=O)CSC2=NCCN2)cc1 | 7 | -2 | 7 | -8 | 6 | 6 | ·
Cc1ccc2c(c1)sc(=NC(=O)c1cccs1)n2C | 16 | 0 | -6 | 65* | 16 | 2 | 24
Cc1ccc(Cn2cc(CN(C3CC3)S(=O)(=O)c3ccccc3Br)nn2)cc1 | · | · | 5 | · | · | · | ·
O=C(NC(=S)N1CCN(CCO)CC1)C12CC3CC(CC(C3)C1)C2 | -2 | -1 | -2 | 80* | -12 | -3 | 1
O=C(CN(C(=O)OCC1c2ccccc2-c2ccccc21)[C@@H](Cc1ccccc1)C(=O)O)OCc1ccc(C(=O)NCc2ccccc2)cc1 | · | · | 0 | · | · | · | ·
COc1ccc(S(=O)(=O)n2nc(-c3ccc(Cl)cc3)cc2N)cc1OC | 1 | 0 | 10 | 56* | -2 | 7 | 1
C=C1C(=O)O[C@@]23[C@H]1CC[C@@H](C)[C@@H]2CC[C@@]1(C)O[C@@H]31 | 3 | 0 | · | 7 | · | 7 | ·
CCOCCOC(=O)c1[nH]c2c(c1C)C(=O)CC(c1ccccc1)C2 (stereo not given) | -3 | -1 | 21 | 81* | 53* | -2 | 91*
CC12CCC3C(CCC4(O)CC(O)CCC34C=NO)C1(O)CCC2C1=COC(=O)C1 (stereo not given) | 4 | 0 | 4 | 89* | · | -1 | 85*
O=C(CSc1nnc(-c2cccnc2)n1-c1ccccc1)Nc1ccc(OCc2ccccc2)cc1 | · | · | 3 | · | · | · | ·
COc1ccc2nc(NCCNC(=S)NCCCN3CCOCC3)c(C#N)cc2c1 | -2 | 0 | 3 | 78* | -6 | 8 | ?
CC(COc1ccc(C(F)(F)F)cc1)CN1CCC(C(O)(c2ccccc2)c2ccccc2)CC1 (stereo not given) | · | · | -10 | · | · | · | ·
COC(=O)c1c(NC(=O)c2ccc([N+](=O)[O-])o2)sc2c1CCN(C(C)C)C2 | 13 | 0 | 13 | 66* | 20 | 1 | 97*
